Results from PubChem BioAssay.
“And” between values parts separate entries of the source, which are not always exact repeats. Equal values may be shown once. The source made the active and inactive calls.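 How the source made its calls: active means thallium flux through the channel raised or lowered by more than 3 SD from vehicle-only wells, actives on both sides; inactive means the rest.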

Key:
Test in all cases: modulators of BK channel variants, profiling panel, selectivity assay, cell-based, U2OS BacMam, thallium flux, beta subunits (AID 1259406);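 further: initial slope of Thallos dye fluorescence rise after thallium is added; log ratio against the mean of 0.3% DMSO vehicle wells on the same plate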
F380Y = conditions: at 30 µM
F380Y/beta1 = conditions: at 30 µM
F380Y/beta2Delta = conditions: at 30 µM
F380Y/beta4 = conditions: at 30 µM
[1] = biological target: Calcium-activated potassium channel subunit alpha-1 (Homo sapiens) + Leucine-rich repeat-containing protein 26 (Homo sapiens) (UniProt Q12791+Q2I0M4); conditions: F380Y/Slo1WT/gamma1, at 30 µM
Calcium-activated potassium channel subunit alpha-1 (Homo sapiens) + Leucine-rich repeat-containing protein 26 (Homo sapiens), sequence (Q2I0M4 whole entry, looked up, one chain of several): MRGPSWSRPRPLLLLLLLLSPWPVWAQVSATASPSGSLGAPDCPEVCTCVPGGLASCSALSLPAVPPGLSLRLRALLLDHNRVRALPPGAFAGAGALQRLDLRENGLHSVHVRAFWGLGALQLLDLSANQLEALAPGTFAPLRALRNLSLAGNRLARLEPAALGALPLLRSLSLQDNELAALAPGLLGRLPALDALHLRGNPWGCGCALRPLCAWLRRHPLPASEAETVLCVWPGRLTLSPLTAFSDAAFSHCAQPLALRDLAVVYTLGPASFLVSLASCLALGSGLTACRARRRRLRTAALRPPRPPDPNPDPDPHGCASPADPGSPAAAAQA

R275C = conditions: at 30 µM
R275C/beta1 = conditions: at 30 µM
R275C/beta2Delta = conditions: at 30 µM
R275C/beta4 = conditions: at 30 µM
R275C/Slo1WT/beta2 = conditions: at 30 µM

Measured: log fold change Tl+ flux

Cc1[nH]cnc1CN1CCc2c(c3ccccc3n2C)C1=O
inactive: F380Y 0.0315 | F380Y/beta1 0.0327 | F380Y/beta2Delta -0.0209 | F380Y/beta4 -0.0392 | [1] 0.00572 | R275C -0.066 | R275C/beta1 0.0308 | R275C/beta2Delta -0.0141 | R275C/beta4 0.0279 | R275C/Slo1WT/beta2 0.0535

CN(CCCN1c2ccccc2CCc2ccccc21)CC(=O)c1ccc(Cl)cc1
inactive: F380Y -0.0806 | F380Y/beta1 -0.0237 | F380Y/beta2Delta -0.0465 | F380Y/beta4 0.0103 | [1] 0.00396 | R275C -0.00393 | R275C/beta1 0.055 | R275C/beta2Delta 0.0142 | R275C/beta4 0.0763 | R275C/Slo1WT/beta2 -0.0536

O=C(c1ccc(F)cc1)C1CCN(CCn2c(=S)[nH]c3ccccc3c2=O)CC1
inactive: F380Y 0.0153 | F380Y/beta1 0.00744 | F380Y/beta2Delta -0.00369 | F380Y/beta4 0.0138 | [1] -0.000443 | R275C 0.0338 | R275C/beta1 -0.0174 | R275C/beta2Delta -0.00339 | R275C/beta4 -0.00101
active: R275C/Slo1WT/beta2 0.0813

O=C(CCNNC(=O)c1ccncc1)NCc1ccccc1
inactive: F380Y 0.000985 | F380Y/beta1 0.00246 | F380Y/beta2Delta -0.0162 | F380Y/beta4 0.0308 | [1] 0.00963 | R275C -0.0947 | R275C/beta1 -0.0338 | R275C/beta2Delta 0.038 | R275C/beta4 0.0195 | R275C/Slo1WT/beta2 0.0406

O=C1CC2(CCCC2)CC(=O)N1CCCCN1CCN(c2ncccn2)CC1
inactive: F380Y 0.0254 | F380Y/beta1 0.0242 | F380Y/beta2Delta 0.0619 | F380Y/beta4 0.0587 | [1] 0.00932 | R275C 0.00417 | R275C/beta1 0.0329 | R275C/beta2Delta -0.0367 | R275C/beta4 0.0017 | R275C/Slo1WT/beta2 -0.02

CCN1CC(CCN2CCOCC2)C(c2ccccc2)(c2ccccc2)C1=O (stereo not given)
inactive: F380Y 0.0128 | F380Y/beta1 -0.0268 | F380Y/beta2Delta -0.000818 | F380Y/beta4 0.03 | [1] -0.0552 | R275C -0.0141 | R275C/beta1 -0.00917 | R275C/beta2Delta 0.0055 | R275C/beta4 0.000738 | R275C/Slo1WT/beta2 -0.0334

CCOC(=O)O[C@]1(C(=O)OCCl)CC[C@H]2[C@@H]3CCC4=CC(=O)C=C[C@]4(C)[C@H]3[C@@H](O)C[C@@]21C
inactive: F380Y -0.0169 | F380Y/beta1 -0.0185 | F380Y/beta2Delta -0.0465 | F380Y/beta4 0.0515 | [1] 0.0345 | R275C -0.0297 | R275C/beta1 0.0209 | R275C/beta2Delta 0.00232 | R275C/beta4 0.00823 | R275C/Slo1WT/beta2 0.00305

Nc1ccn([C@H]2CC[C@@H](CO)O2)c(=O)n1
inactive: F380Y 0.0263 | F380Y/beta1 0.0264 | F380Y/beta2Delta -0.0145 | F380Y/beta4 0.0289 | [1] 0.0157 | R275C -0.0969 | R275C/beta1 -0.00164 | R275C/beta2Delta -0.00877 | R275C/beta4 0.00428 | R275C/Slo1WT/beta2 0.0272

CC(C)(C)NC(=O)[C@@H]1CN(Cc2cccnc2)CCN1C[C@@H](O)C[C@@H](Cc1ccccc1)C(=O)N[C@H]1c2ccccc2C[C@H]1O
active: R275C/Slo1WT/beta2 0.101
inactive: F380Y -0.012 | F380Y/beta1 -0.0545 | F380Y/beta2Delta -0.0728 | F380Y/beta4 -0.0768 | [1] 0.0169 | R275C -0.0278 | R275C/beta1 -0.00667 | R275C/beta2Delta -0.0261 | R275C/beta4 0.0581

COC(=O)CCc1ccc(OCC(O)CNC(C)C)cc1 (stereo not given)
inactive: F380Y -0.0174 | F380Y/beta1 0.0192 | F380Y/beta2Delta 0.0184 | F380Y/beta4 -0.0155 | [1] -0.00535 | R275C -0.0168 | R275C/beta1 0.0198 | R275C/beta2Delta 0.0115 | R275C/beta4 0.0115 | R275C/Slo1WT/beta2 0.0231

Cc1cn([C@H]2C=C[C@@H](CO)O2)c(=O)[nH]c1=O
inactive: F380Y -0.00288 and 0.0465 | F380Y/beta1 0.0156 and 0.0441 | F380Y/beta2Delta 0.00122 and 0.00603 | F380Y/beta4 -0.027 and 0.00706 | [1] 0.0426 and -0.00611 | R275C -0.1 and -0.00698 | R275C/beta1 -0.02 and 0.0272 | R275C/beta2Delta -0.0201 and 0.00371 | R275C/beta4 0.0202 and -0.00131 | R275C/Slo1WT/beta2 0.0395 and 0.0392

Brc1c(NC2=NCCN2)ccc2nccnc12
inactive: F380Y -0.0564 | F380Y/beta1 0.00839 | F380Y/beta2Delta -0.06 | F380Y/beta4 -0.0578 | [1] -0.0163 | R275C -0.0123 | R275C/beta1 0.0524 | R275C/beta2Delta -0.0061 | R275C/beta4 0.0292 | R275C/Slo1WT/beta2 0.0556

O=C1c2cccc3c2[C@H](CCC3)CN1[C@@H]1CN2CCC1CC2
inactive: F380Y 0.0472 | F380Y/beta1 0.0342 | F380Y/beta2Delta 0.0262 | F380Y/beta4 0.0479 | [1] 0.0044 | R275C -0.0177 | R275C/beta1 -0.00783 | R275C/beta2Delta 0.00552 | R275C/beta4 -0.0169 | R275C/Slo1WT/beta2 -0.0269
